Screening results deposited in PubChem BioAssay by several laboratories.
Compounds with a hit are over-represented: about 1.2% of the library has one in this group of screens.
Mtb UGM inh – blocks M. tuberculosis UGM enzyme. P9WIQ1. purified UGM, fluorescence polarization probe displacement. inhibition, % at 10 µM. actives 0.06% (n = 320,000). AID 504406; in the data active = inhibition above about 10%, passing the limit was not always enough; inconclusive = no clear call, values can overlap the other calls
Target sequence (P9WIQ1 whole entry, looked up): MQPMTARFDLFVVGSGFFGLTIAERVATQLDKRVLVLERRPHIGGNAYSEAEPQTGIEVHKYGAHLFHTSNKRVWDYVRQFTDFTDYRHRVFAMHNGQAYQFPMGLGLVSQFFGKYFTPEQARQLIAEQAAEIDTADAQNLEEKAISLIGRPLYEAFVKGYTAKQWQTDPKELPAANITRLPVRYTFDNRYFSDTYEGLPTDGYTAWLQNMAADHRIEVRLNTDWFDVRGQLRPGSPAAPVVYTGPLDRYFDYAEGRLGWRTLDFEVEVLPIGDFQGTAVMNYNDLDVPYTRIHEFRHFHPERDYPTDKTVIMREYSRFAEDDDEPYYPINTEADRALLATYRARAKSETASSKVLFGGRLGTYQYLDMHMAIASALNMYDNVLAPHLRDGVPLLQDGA
PriA SSB inh – inhibitors of Klebsiella pneumoniae PriA binding to SSB C-terminal tail; AlphaScreen SSBct-PriA binding, biotinylated peptide; actives 0.6% (n = 430,000); inhibition, % at 33 µM; in the data active = inhibition mostly above about 37%, no sharp cut-off; inactive = mostly below about 20%;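 note: plate controls were negative control peptide for no effect and reference peptide for full effect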
PrP 5UTR inh – suppresses PrP 5' UTR mRNA reporter expression. cell-based PrP 5' UTR mRNA reporter, plate reader. inhibition, % (concentration not given with the values). actives 0.35% (n = 340,000). AID 488862; in the data active = inhibition above about 52%; note: 0 = median of the neutral control wells
FadD28 binding – blocks FadD28 binding to the bisubstrate probe; inhibition, % at 12.5 µM; actives 0.22% (n = 360,000); fluorescence polarization; AID 588549; in the data active = inhibition above about 8.5%, passing the limit was not always enough; inconclusive = no clear call, values can overlap the other calls
PrPC TRFRET – reduces human prion protein on the cell surface | actives 0.43% (n = 370,000) | AID 720596 | cell surface PrPC, TR-FRET read-out | inhibition, % at 13.8 µM | P04156; in the data active = inhibition above about 24%; note: 0% = median of the test wells and 100% = reference compound wells
Rv3671c inh – Rv3671c (M. tuberculosis) protease inhibition; P9WHR9; inhibition, % at 5.96 µM; actives 0.048% (n = 320,000); AID 2606; in the data active = inhibition above about 38%;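 note: extracellular domain of Rv3671c used as enzyme; 0% = enzyme with DMSO and 100% = no enzyme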
* hit, by the source's call; i = inactive; ? = inconclusive; · = no result shown; ! = not confirmed by another sample.

SMILES	Mtb UGM inh	PriA SSB inh	PrP 5UTR inh	FadD28 binding	PrPC TRFRET	Rv3671c inh
COC(=O)c1ccc(C(=O)NCC2CCN(S(=O)(=O)c3cccnc3)CC2)cc1	·	-3	·	·	·	·
CCn1c(=NS(=O)(=O)c2ccc(C)cc2)sc2c(C)cc(C)cc21	·	1	·	·	·	·
COc1ccc(Cl)cc1N1CC(c2nc(-c3cc(OC)c(OC)c(OC)c3)no2)CC1=O (centres undefined)	·	-1	·	·	·	·
Oc1ccc(CSC2CCCCC2)c2cccnc12	·	69*	·	·	·	·
O=c1c2cccnc2[nH]c(=S)n1CCC1=CCCCC1	0	5	-24	-2	-3	-4
COc1ccc(OC)c(S(=O)(=O)N2CCC3(CC2)OCCN3S(=O)(=O)c2cccs2)c1	0	1	-1	10*	-5	7
CC(=NNC(=O)c1cccc2ccccc12)c1ccccn1	·	66*	·	·	·	·
O=C(c1ccccc1C(F)(F)F)N1CCOC[C@@H]1CO	·	-15	·	·	·	·
COC(=O)c1nn(-c2ccc3c(c2)OCO3)cc1O	-1	-5	-68	-1	10	-2
Cc1cc(C(=O)Nc2nc(-c3ccccn3)cs2)no1	·	75*	·	·	·	·
O=C(COc1ccc(Cl)cc1Cl)NC[C@@](O)(c1cccs1)C1CC1	·	-14	·	·	·	·
Cc1nn(-c2ccccc2C(=O)O)c(=O)c2ccccc12	2	4	-15	0	-8	-1
O=C(NCCn1nc(C2CC2)n(-c2ccccc2)c1=O)c1nc2ccccc2s1	·	-6	·	·	·	·
CSc1ccc(CNC(=O)CSc2nccn2-c2cccc(C(=O)NCc3ccco3)c2)cc1	·	46*	·	·	·	·
CCCN1CCCc2cc(CCNS(=O)(=O)c3ccc4c(c3)OCCO4)ccc21	·	67*	·	·	·	·
N#CC(=C(O)c1ccc(Br)s1)c1nc2ccccc2[nH]1	·	-11	·	·	·	·
COC1(CNS(=O)(=O)CC23CCC(CC2=O)C3(C)C)CCSC1 (centres undefined)	·	40*	·	·	·	·
C/C=C\C(=O)NCc1ccc2c(c1)cc(C)n2C	·	7	·	·	·	·
COCCc1noc(Cn2cccc(-c3nc(-c4ccsc4)no3)c2=O)n1	·	-15	·	·	·	·
COc1cc(C)c(Cl)cc1S(=O)(=O)Nc1ccc(Nc2nc(C)cc(Nc3ccc(C)cc3)n2)cc1	·	-9	·	·	·	·
Cc1ccc(C2(C)NC(=O)N(CC(=O)Nc3nc(-c4ccccn4)cs3)C2=O)cc1 (centres undefined)	-1	85*	13	-3	5	-8
COc1ccc(CCNc2oc(-c3ccc(OC)c(OC)c3)nc2C#N)cc1	-1	9	-2	12*	10	0
COc1ccc(-c2nc(C#N)c(NCCCN(C)C)o2)cc1OC	3	-6	-21	-4	3	3
O=C(Cn1cnc(-c2ccccc2)cc1=O)Nc1nc2ccccc2s1	·	-5	·	·	·	·
CCOC(=O)CSc1nc(-c2ccccn2)ncc1OC	3	83*	-18	-3	-6	2
SMILES	Mtb UGM inh	PriA SSB inh	PrP 5UTR inh	FadD28 binding	PrPC TRFRET	Rv3671c inh
Oc1cccc2ccc(Nc3ccccn3)nc12	0	103*	17	-2	12	7
CCCSC1=N/C(=C\c2ccc([N+](=O)[O-])o2)C(=O)S1	·	-4	-24	12*	-11	·
O=C(NCC1CCCO1)c1cccc2c1C(=O)c1ccc(N3CCC(Cc4ccccc4)CC3)cc1S2(=O)=O (centres undefined)	19*	-12	-10	-3	·	-7
O=c1cc(O)c2ncccc2[nH]1	·	129*	·	·	·	·
O=C(NCCn1ccn2nc(-c3ccco3)cc12)NCc1cccs1	·	4	·	·	·	·
COc1ccc(-c2ccc3[nH]c4c(c3c2)CCN2C(=O)[C@@H]([C@H](C)O)[C@@H](N(C)C(=O)Nc3cc(Cl)cc(Cl)c3)C[C@@H]42)cc1	·	·	·	41*	-2	·
CCCCC1=CC2=C(c3ccco3)C(=O)C(C)(OC(=O)c3ccc(OC)cc3)C(=O)C2=CN1Cc1ccccc1 (centres undefined)	1	2	-5	2	31*	0
Cc1ccc(-c2nc3cnccn3c2Nc2ccc3c(c2)OCO3)cc1	-2	38*	-2	-1	5	-6
Nc1ccc(S(=O)(=O)NC2=NCCCCC2)cc1N	0	5	-4	-3	5	6
